Experimental data published in the supplement of paper PMC10127200.
Where a name gives a salt, the structure may show the parent alone.

Legend:
Assay in all cases: Euclidean distance of Cell Painting phenotypic profile (signed KS, 77 features) to DMSO centroid (dimensionless distance); 5 or 10 uM (library dependent); higher = stronger phenotypic change vs DMSO (phenoactivity)
Conditions in all cases: 48 h
[1] = test system: 786-O
Procedure, shortened: (§1)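 Phenoactivity is defined as the Euclidean distance from a compound profile to the median vehicle profile. Each profile comprised 77 Harmony features, scored as signed Kolmogorov-Smirnov statistics versus same-plate vehicle wells, then plate-position corrected, correlation-weighted and replicate-averaged at the top dose. Five cancer lines and one healthy fibroblast line were exposed to library compounds for 48 h at 10 or 5 uM (0.1% DMSO final).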

[2] = test system: A549
Procedure, shortened: as §1

[3] = test system: DU145
Procedure, shortened: as §1

[4] = test system: FB
Procedure, shortened: as §1

[5] = test system: HEPG2
Procedure, shortened: as §1

[6] = test system: OVCAR4
Procedure, shortened: as §1

| SMILES | Euclidean distance [1] | Euclidean distance [2] | Euclidean distance [3] | Euclidean distance [4] | Euclidean distance [5] | Euclidean distance [6] |
| --- | --- | --- | --- | --- | --- | --- |
| COCCOc1cnc2ccn([C@H](C)c3nnc4c(F)cc(-c5cnn(C)c5)cn34)c(=O)c2c1 | 1.01 | 1.18 | 1.5 | 1.29 | 1.39 | 1.46 |
| CCOC(=O)/C=C(C)/C=C/C=C(C)/C=C/c1c(C)cc(OC)c(C)c1C [Etretinate] | 0.891 | 0.993 | 1.22 | 1.15 | 1.14 | 1.85 |
| COc1ccc(CCC(=O)Nc2nc3ccc(Cl)cc3s2)cc1OC | 1.29 | 1.76 | 1.19 | 0.998 | 1.39 | 1.52 |
| CCN(c1cc(-c2ccc(CN3CCOCC3)cc2)cc(C(=O)NCc2c(C)cc(C)[nH]c2=O)c1C)C1CCOCC1 [Tazemetostat (EPZ-6438)] | 0.99 | 1.2 | 0.651 | 0.92 | 0.489 | 1.16 |
| Nc1ncn([C@@H]2O[C@H](CO)[C@@H](O)[C@H]2O)c(=O)n1 [Azacitidine] | 1.87 | 1.89 | 1.92 | 2.79 | 1.69 | 1.33 |
| CCC(=O)N1CCN(c2ccc(-n3c(=O)ccc4cnc5ccc(-c6cnc7ccccc7c6)cc5c43)cc2C(F)(F)F)CC1 [Torin 1] | 2.66 | 3.46 | 2.74 | 4.26 | 2.78 | 3.47 |
| NS(=O)(=O)c1cc(C2(O)NC(=O)c3ccccc32)ccc1Cl (stereo unspecified) [Chlorthalidone] | 0.738 | 0.425 | 1.18 | 1.4 | 0.481 | 0.876 |
| NCC(=O)CCC(=O)O [5-Aminolevulinic acid HCl] | 1.2 | 0.994 | 1.81 | 1.12 | 1.61 | 2 |
| CCCCNc1ccc(C(=O)OCCN(C)C)cc1 [Tetracaine HCl] | 0.993 | 0.918 | 0.964 | 1.06 | 0.941 | 1.79 |
| O=C(c1ccccc1)c1ccc2n1CCC2C(=O)O (stereo unspecified) [Ketorolac] | 1.49 | 1.29 | 0.701 | 0.977 | 0.545 | 1.06 |
| CCOc1nc2cccc(C(=O)OC(C)OC(=O)OC3CCCCC3)c2n1Cc1ccc(-c2ccccc2-c2nn[nH]n2)cc1 (stereo unspecified) [Candesartan Cilexetil] | 1.1 | 0.605 | 1.35 | 0.788 | 1.82 | 1.29 |
| Oc1c(Cl)cc(Cl)c(Cl)c1Cc1c(O)c(Cl)cc(Cl)c1Cl [Hexachlorophene] | 2.16 | 1.62 | 1.19 | 3.31 | 2.53 | 1.64 |
| O=C(O)c1cc(/N=N/c2ccc(S(=O)(=O)Nc3ccccn3)cc2)ccc1O [Sulfasalazine] | 1.02 | 0.839 | 0.638 | 1.14 | 0.963 | 0.897 |
| Nc1nccs1 [Aminothiazole] | 0.905 | 1.79 | 2.14 | 1.92 | 0.971 | 1.9 |
| Cn1ncc(Cl)c1-c1cc(C(=O)N[C@H](CN)Cc2ccc(F)c(F)c2)oc1Cl | 3.04 | 2.27 | 3.3 | 3.69 | 2.27 | 2.44 |
| CCOC(=O)n1ccn(C)c1=S [Carbimazole] | 1.03 | 1.11 | 1.2 | 0.945 | 0.319 | 1.09 |
| CO[C@H]1/C=C/O[C@@]2(C)Oc3c(C)c(O)c4c(c3C2=O)C2=NC3(CCN(CC(C)C)CC3)NC2=C(NC(=O)/C(C)=C\C=C\[C@H](C)[C@H](O)[C@@H](C)[C@@H](O)[C@@H](C)[C@H](OC(C)=O)[C@@H]1C)C4=O [Rifabutin] | 1.26 | 0.759 | 1.51 | 1.08 | 2.11 | 1.35 |
| C[C@]12CCC(=O)C=C1[C@@H]1C[C@@H]1[C@H]1[C@@H]3[C@@H]4C[C@@H]4[C@@]4(CCC(=O)O4)[C@@]3(C)CC[C@@H]12 [Drospirenone] | 0.972 | 0.987 | 0.866 | 0.787 | 0.612 | 0.995 |
| COc1ccc(C2C(=O)c3ccccc3C2=O)cc1 [Anisindione] | 0.89 | 0.546 | 1.76 | 1.61 | 0.828 | 0.667 |
| NC(=O)c1cccnc1 [Nicotinamide (Vitamin B3)] | 0.857 | 0.597 | 2.86 | 0.938 | 0.669 | 1.28 |
| Cc1ncc(CO)c(CO)c1O [Pyridoxine HCl] | 0.686 | 0.861 | 0.642 | 0.7 | 0.426 | 1.11 |
| O=C(O)c1ccc2c(c1)nc(Nc1cccc(Cl)c1)c1ccncc12 [CX-4945 (Silmitasertib)] | 1.47 | 1.44 | 2.54 | 1.55 | 1.4 | 1.25 |
| O=C(c1ccc(OCCN2CCCCC2)cc1)c1c(-c2ccc(O)cc2)sc2cc(O)ccc12 [Raloxifene] | 2.37 | 2.49 | 2.15 | 2.23 | 2.54 | 2.52 |
| C=CCNC(N)=S [Allylthiourea] | 1.12 | 0.909 | 0.907 | 0.873 | 0.823 | 1.54 |
| C[N+](C)(C)CCO.O=C([O-])C(O)C(O)C(=O)O (stereo unspecified) [Choline bitartrate] | 1.35 | 1.24 | 0.973 | 1.15 | 0.96 | 1.37 |
| CC(C)[C@H](NC(=O)[C@H](CC(=O)O)NC(=O)[C@H](CCCCN)NC(=O)[C@@H](N)CCCN=C(N)N)C(=O)N[C@@H](Cc1ccc(O)cc1)C(=O)O [Thymopentin] | 1.56 | 1.19 | 0.821 | 0.825 | 0.557 | 1.06 |
